The record followed here is the OligoGym collection.
Also: reference of the scale not given here.

The target of the first experiment is FAM194A. The experiment can be described thus: pooled miR-30 sensor sort-seq; sequence = guide strand. Particulars: shRNA.
With TTTATCAGACAAATCTTGGAGC, the sensor-assay potency score (higher = more potent) is -0.442.
In turn, TTAGTTTCGACTCTTCTGGATT returned a sensor-assay potency score (higher = more potent) of -1.18.
For TTAAGCGCTTTGAATCATCTTC, the sensor-assay potency score (higher = more potent) was -0.166.
TTTAGTTTCGACTCTTCTGGAT displayed a sensor-assay potency score (higher = more potent) of 0.0335.
With TTGTCTTGTTCTAAGATGCGGA, the sensor-assay potency score (higher = more potent) is -0.227.
TTCTCTAAGAGCTCATTCCTGA: the sensor-assay potency score (higher = more potent) is -0.231.

The target in a further experiment is FAM203A. The description is as above. Particulars: shRNA.
TTGCAGTGGTTTTCTGTCCAGT showed a sensor-assay potency score (higher = more potent) of -0.715.
The same measure, in the same setting: as for ATGGCTTCAACAAGCATCTTGC, the figure is -0.247; as for TCTTGCGGATGTCTGCATCAGG, -1.13.
On the same count and under the same terms, next, TTCAACAAGCATCTTGCGGATG: -0.806; TGATGTCGGTGCTCGAAGCAGC: -0.572; AGGTCCAAGCAACCACTCGTGA: -1.79.
TCCAACTGCTCCTGCTCCCTGC displayed a sensor-assay potency score (higher = more potent) of -0.834.
For TGGACCACGCACCTGTCGGGGT, the sensor-assay potency score (higher = more potent) is -1.1.
As to TGCAAGTCGACAGGCAGCCGTT, the sensor-assay potency score (higher = more potent) is -1.26.
In turn, TGCATCAGGTTCTCGCTGCTTG gave a sensor-assay potency score (higher = more potent) of -0.383.
The sequence TAGCCGGGCGTGCACAGCGCGC had a sensor-assay potency score (higher = more potent) of -1.89.

The next experiment deals with FAM22D. The description is as above. Particulars: shRNA.
For the sequence TTCCACAATGAGAAAAGCCAAG, the sensor-assay potency score (higher = more potent) is -1.63.
TGAGGAAGCACGAAAGCGCTTC yielded a sensor-assay potency score (higher = more potent) of -0.41.
For the sequence ATGAATGACGGCCTCCACCTTG, the sensor-assay potency score (higher = more potent) is -1.02.
Consider TTGGTCTCTGCTCGCCGGTGGG, for which the sensor-assay potency score (higher = more potent) was -1.33.
Same read-out and setting: as for TTAGACAGCACCAGAGGGCCGC, the figure is -0.28; as for TAAGACCAAGGTCTGCGCCTGA, -0.117.
On the same count and under the same terms, next, TTGAAAGTAAACAGGTTCCTGG: -0.42.
In the case of TGTTCTGTCACCAGAGGTGTGC, the sensor-assay potency score (higher = more potent) is -0.395.
Still for that read-out and setting: as for AAGTTAGACAGCACCAGAGGGC, the figure is -0.454; as for AATTCTTCCAGGAATTGGGGAT, -0.511.
The same measure, in the same setting: next, TTCTCATAGACACTCCTGGGGT: -0.655.
Same read-out and setting: next, TAAGACCCAGAGAGTGACCTGG: -0.135; TTTGAAAGTAAACAGGTTCCTG: -0.0805.
On to TTGGTGACGAAGTCTTTCTGGG, for which the sensor-assay potency score (higher = more potent) is -0.0512.
Turning to TCTCATAGACACTCCTGGGGTT, the sensor-assay potency score (higher = more potent) came out at 0.0703.
TTCGGTGTCAGGACTCTGGGGA had a sensor-assay potency score (higher = more potent) of 0.265.
Still for that read-out and setting: next, TGGTCTCTGCTGGTCTCTGGGG: -1.54; TACTCCTGCACCACTTCTGGGG: -0.442.

For a further experiment, the target named is FAM22F. The experiment is described as above. Particulars: shRNA.
TTCTTGGACTTGCTGGCAGGAG registered a sensor-assay potency score (higher = more potent) of -0.948.
Still for that read-out and setting: as for AAGCACAGCAGGGTCTTCGGAC, the figure is -0.95.
Still for that read-out and setting: next, TCTCTCGCTGCTTCTTGGCCAG: -0.748; TTGACAGGAGACTCTCCAGGGA: -0.14.
TGACAGGAGACTCTCCAGGGAG yielded a sensor-assay potency score (higher = more potent) of -0.895.
